Among the test systems are DU-145 prostate; K-562 leukemia; MALME-3M melanoma; MDA-MB-231 breast; RXF 393 renal; SF-268 CNS; SF-295 CNS; SF-539 CNS; UACC-257 melanoma; M14 melanoma.
What all share (test): NCI-60 one-dose screen, 48 h (100 = growth as untreated, 0 = no growth, -100 = all killed)
Common to all, as to conditions: 10 µM unless noted

Compounds without any hit were thinned out: in the full panel of roughly 83,000, 20% have a hit.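 Compound tested at a single concentration for 48 hours in 96-well plates; a percent growth value below 10 was scored as active.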 Values without a mark were called inactive. Calls of active or inactive are those of the source.

Take `Cc1ccc(C2SCC(=O)N2Cc2ccccc2)cc1` (stereo not given): the growth was 118% in the experiment with DU-145 prostate; 110% in the experiment with K-562 leukemia; 93.3% in the experiment with MALME-3M melanoma; 98.3% in the experiment on MDA-MB-231 breast; 114% in the experiment on RXF 393 renal; 115% in the experiment with SF-268 CNS. The growth in the experiment with SF-295 CNS is 95%; in the experiment on SF-539 CNS, 109%; in the experiment with UACC-257 melanoma it was 97.7%; in the experiment with M14 melanoma, 104%.

With `O=[N+]([O-])c1ccc(-c2cc(-c3ccc(Nc4nc(Nc5ccc(Cl)cc5)nc(Nc5ccc(Cl)cc5)n4)cc3)no2)cc1`, the growth in the experiment on DU-145 prostate was 87.7%; in the experiment on K-562 leukemia, 65.6%; in the experiment on MALME-3M melanoma, 96.3%; with MDA-MB-231 breast, 73.5%; with RXF 393 renal it was 71.7%; with SF-268 CNS it was 96.1%. The growth with SF-295 CNS was 563%; in the experiment on SF-539 CNS, 95.4%; in the experiment with UACC-257 melanoma, 105%; in the experiment with M14 melanoma, 102%.

For the molecule `CC(CN1CCCCC1)C(=O)c1ccccc1` (stereo not given), the growth was 104% in the experiment on DU-145 prostate; 101% in the experiment with K-562 leukemia; 107% in the experiment on MALME-3M melanoma; 99.7% in the experiment on MDA-MB-231 breast; 112% in the experiment with RXF 393 renal; 99.9% in the experiment with SF-268 CNS. Moreover, the growth in the experiment on SF-295 CNS was 101%; in the experiment with SF-539 CNS, 92.1%; in the experiment with UACC-257 melanoma, 103%; with M14 melanoma it was 98.3%.

For `Cc1cc(Cl)nc(NCc2cc(Nc3ccnc4cc(Cl)ccc34)ccc2F)n1`, the growth in the experiment on DU-145 prostate was 52.3%; in the experiment on K-562 leukemia, 26.9%; with MALME-3M melanoma, 77.2%; in the experiment with MDA-MB-231 breast, 54.4%; with RXF 393 renal, 61.2%; with SF-268 CNS, 58.2%. For the same molecule, the growth with SF-295 CNS is 69.5%; in the experiment on SF-539 CNS, 70.5%; with UACC-257 melanoma it was 64.2%; in the experiment with M14 melanoma, 60.9%.

Consider `NC(=O)c1ccc[n+]([C@@H]2O[C@H](COP(=O)([O-])OP(=O)(O)OC[C@H]3O[C@@H](n4cnc5c(N)ncnc54)[C@H](O)[C@@H]3O)[C@@H](O)[C@H]2O)c1`, for which the growth in the experiment on DU-145 prostate is 105%; in the experiment with K-562 leukemia, 109%; in the experiment on MALME-3M melanoma, 115%; in the experiment on MDA-MB-231 breast it was 98%; in the experiment on RXF 393 renal, 125%; in the experiment on SF-268 CNS it was 104%. Also, the growth was 108% in the experiment with SF-295 CNS, 90.3% in the experiment on SF-539 CNS, 108% in the experiment on UACC-257 melanoma and 104% in the experiment with M14 melanoma.

Regarding `O=C(N/N=C/c1ccncc1)c1ccc(C(F)(F)F)nc1Nc1cccc(C(F)(F)F)c1`, the growth with DU-145 prostate was 40.6%; in the experiment with K-562 leukemia, 13.9%; with MALME-3M melanoma, 4.45% (active); in the experiment on MDA-MB-231 breast, 21.1%; with RXF 393 renal it was -8.63% (active); in the experiment with SF-268 CNS, 23.4%. The growth with SF-295 CNS was -24.1% (active); with SF-539 CNS, 26.1%; in the experiment on UACC-257 melanoma, 21.9%; in the experiment on M14 melanoma, 25.4%.

As for `COc1ccc(NC(=O)CSc2nnc(-c3cc(-c4ccc(S(N)(=O)=O)cc4)nc4ccccc34)n2-c2ccccc2)cc1`, the growth is 96.6% with DU-145 prostate; 66.4% in the experiment with K-562 leukemia; 77.5% in the experiment with MALME-3M melanoma; 72.8% in the experiment on MDA-MB-231 breast; 81.9% in the experiment on RXF 393 renal; 68.6% in the experiment with SF-268 CNS. The growth is 94.5% with SF-295 CNS, 78.4% with SF-539 CNS, 103% in the experiment on UACC-257 melanoma and 86.1% in the experiment with M14 melanoma.

For the molecule `O=C1Nc2ccccc2/C1=C/c1cn(C(=O)c2c(Cl)cccc2Cl)c2ccccc12`, the growth is 59.3% with DU-145 prostate; 45.7% with K-562 leukemia; 117% with MALME-3M melanoma; 55.1% with MDA-MB-231 breast; -4.11% (active) in the experiment on RXF 393 renal; 56.6% in the experiment with SF-268 CNS. Moreover, the growth with SF-295 CNS is 44.5%; in the experiment on SF-539 CNS, 67.4%; in the experiment with UACC-257 melanoma, 79.2%; with M14 melanoma it was 66.2%.

On to `CC1=C(SCCC(=O)OC(C[Se]C2=C(C)C(=O)c3ccccc3C2=O)C(=O)NCCCCCC(=O)OCc2ccccc2)C(=O)c2ccccc2C1=O` (stereo not given), for which the growth in the experiment with DU-145 prostate is 39.1%; in the experiment with K-562 leukemia, 21.6%; in the experiment with MALME-3M melanoma it was 45.6%; in the experiment on MDA-MB-231 breast, 59%; in the experiment with RXF 393 renal, 57.8%; with SF-268 CNS, 48.8%. Also, the growth in the experiment on SF-295 CNS is -7.98% (active); with SF-539 CNS, 9.31% (active); in the experiment with UACC-257 melanoma, 45.4%; in the experiment with M14 melanoma, -1.57% (active).

Consider `Cc1ccc(-c2c(-c3ccccc3)c(=O)oc3ccc(C)cc23)cc1`, for which the growth is 116% with DU-145 prostate; 76% in the experiment with K-562 leukemia; 92.9% in the experiment on MALME-3M melanoma; 91% in the experiment with MDA-MB-231 breast; 107% in the experiment on RXF 393 renal; 91.8% in the experiment with SF-268 CNS. Moreover, the growth was 104% in the experiment on SF-295 CNS, 109% in the experiment with SF-539 CNS, 86.8% in the experiment with UACC-257 melanoma and 102% with M14 melanoma.

Take `CC1(C)CC(=O)CC2(C1)N=C(N)Nc1nc3ccccc3n12` (stereo not given): the growth with DU-145 prostate is 115%; with K-562 leukemia it was 103%; in the experiment on MALME-3M melanoma, 104%; in the experiment with MDA-MB-231 breast it was 96.5%; in the experiment on RXF 393 renal, 104%; with SF-268 CNS it was 107%. Further, the growth with SF-295 CNS is 108%; in the experiment with SF-539 CNS, 105%; in the experiment with UACC-257 melanoma, 106%; in the experiment with M14 melanoma, 110%.

In the case of `COc1ccc(-c2cc(-c3cc(OC)c(OC)c(OC)c3)c(C#N)c(N3CCOCC3)n2)cc1O`, the growth in the experiment with DU-145 prostate was 59%; with K-562 leukemia, 2.4% (active); with MALME-3M melanoma it was 126%; in the experiment with MDA-MB-231 breast, 49.8%; in the experiment on RXF 393 renal, 41.3%; in the experiment on SF-268 CNS, 49.6%. Besides, the growth in the experiment on SF-295 CNS was 41.6%; with SF-539 CNS it was 37.9%; with UACC-257 melanoma it was 90.3%; with M14 melanoma it was 67.5%.

For the molecule `Cc1c(C(=O)OC(=NC2CCCCC2)NC2CCCCC2)sc2c1c(=O)nc1c(C#N)n[nH]n12`, the growth was 110% in the experiment with DU-145 prostate; 82.7% in the experiment on K-562 leukemia; 113% in the experiment on MALME-3M melanoma; 113% with MDA-MB-231 breast; 99.2% in the experiment with RXF 393 renal; 106% with SF-268 CNS. Also, the growth was 109% with SF-295 CNS, 104% with SF-539 CNS, 102% with UACC-257 melanoma and 103% in the experiment with M14 melanoma.

The record behind these values is PubChem BioAssay (NCI).
